Experimental findings from PubChem BioAssay (EPA / NIEHS) are described below.

A short description of test [1]: CCTE_Deisenroth_5AR_NBTE_acceptor: CCTE's 5alpha-reductase NanoBRET Target Engagement Assay - Autofluorescence Screen, Deisenroth Lab (AID 2284321).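 Also: compound fluorescence in the acceptor channel under 460 nm excitation flags autofluorescence artifacts.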 The following applies: actives raise or lower the signal. The essentials:
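Acceptor-channel fluorescence flags artifacts, with excitation fixed at 460 nm. Nominal 100 uM chemical samples were read in triplicate runs, and signal changes were fitted in both directions relative to DMSO.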

The target in test [2] is Estrogen receptor (Homo sapiens) (UniProt P03372). The test can be described thus: NVS_NR_hER: NovaScreen (NVS) Nuclear Receptor Binding Assay for human Estrogen Receptor (ER) (AID 2283348; active = hit-call score of the fitted dose curve at least 0.9, where 1 is the maximum). In a few lines: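 Scintillation signal from bound radioligand was measured 18 hours after chemical addition to cell-free MCF7 protein extracts, with DMSO as baseline. Activity was scored as signal loss; compounds ran first at 25 uM in duplicate.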
Estrogen receptor (Homo sapiens), sequence (P03372 whole entry, looked up): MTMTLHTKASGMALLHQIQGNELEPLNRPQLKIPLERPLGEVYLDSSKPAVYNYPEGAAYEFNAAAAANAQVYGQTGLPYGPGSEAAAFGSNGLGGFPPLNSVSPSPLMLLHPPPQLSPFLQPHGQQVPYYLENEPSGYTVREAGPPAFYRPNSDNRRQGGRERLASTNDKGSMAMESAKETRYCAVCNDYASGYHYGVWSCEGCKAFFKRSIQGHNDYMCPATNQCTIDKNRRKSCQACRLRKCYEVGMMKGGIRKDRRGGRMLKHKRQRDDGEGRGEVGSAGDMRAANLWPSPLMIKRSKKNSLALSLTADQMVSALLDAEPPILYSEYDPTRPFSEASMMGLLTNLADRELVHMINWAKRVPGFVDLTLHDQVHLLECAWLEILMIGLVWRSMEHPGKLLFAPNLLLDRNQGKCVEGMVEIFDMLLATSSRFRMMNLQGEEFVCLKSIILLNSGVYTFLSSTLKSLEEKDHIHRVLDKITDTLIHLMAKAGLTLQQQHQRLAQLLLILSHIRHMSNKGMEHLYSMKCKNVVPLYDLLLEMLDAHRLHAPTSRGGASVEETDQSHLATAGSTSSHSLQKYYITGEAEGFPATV

Test [3] can be described thus: CEETOX_H295R_ESTRADIOL: CeeTox H295R High-throughput Steroidogenesis Assay for Estradiol (AID 2283440).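 Also: estradiol secreted into medium quantified by LC-MS/MS after dansyl derivatisation.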 The following applies: actives raise or lower the signal. The essentials: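 Estradiol in spent medium measured by LC-MS/MS after dansyl chloride derivatisation. Forskolin-primed (10 uM, 48 h) human adrenal H295R cells received test chemical 48 h at 0.1% DMSO; concentrations lowered until MTT viability >/=70%.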

A short description of test [4]: CEETOX_H295R_ESTRONE: CeeTox H295R High-throughput Steroidogenesis Assay for Estrone (AID 2283441).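 Also: estrone secreted into medium measured by LC-MS/MS after dansyl derivatization.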 The note with it: actives raise or lower the signal. In a few lines:
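H295R cells; 48 h forskolin (10 uM) prestimulation; 48 h compound exposure, 0.1% DMSO final. Medium estrone: MTBE extraction, dansyl derivatization, HPLC-MS/MS. Bidirectional fit vs DMSO.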

Test [5] addresses human Caspase 5 (CASP5), CASP5 (gene 838) (UniProt P51878). The test can be described thus: NVS_ENZ_hCASP5: NovaScreen (NVS) Enzymatic Assay for human Caspase 5 (CASP5) (AID 2283137; active = hit-call score of the fitted dose curve at least 0.9, where 1 is the maximum). The essentials: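 Recombinant E. coli-expressed human caspase 5 in a cell-free enzyme assay; fluorescence intensity read 2 hours after chemical dosing. Single-concentration duplicate screen at 25 uM, then concentration-response up to 50 uM for hits; DMSO negative control.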

In test [6] the target is human Phosphoinositide 3-kinase alpha (PI3Ka), PIK3CA (gene 5290) (UniProt P42336). The test can be described thus: NVS_ENZ_hPI3Ka: NovaScreen (NVS) Enzymatic Assay for human Phosphoinositide 3-kinase alpha (PI3Ka) (AID 2283196; active = hit-call score of the fitted dose curve at least 0.9, where 1 is the maximum). The essentials: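 Recombinant human PI3Kα with fluorescent substrate, 1 h, product separated by electrophoretic mobility shift; 25 uM duplicate screen, hits (e.g., 30% inhibition) retested singly up to 50 uM; loss of signal vs DMSO.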
human Phosphoinositide 3-kinase alpha (PI3Ka), PIK3CA (gene 5290), sequence (P42336 whole entry, looked up): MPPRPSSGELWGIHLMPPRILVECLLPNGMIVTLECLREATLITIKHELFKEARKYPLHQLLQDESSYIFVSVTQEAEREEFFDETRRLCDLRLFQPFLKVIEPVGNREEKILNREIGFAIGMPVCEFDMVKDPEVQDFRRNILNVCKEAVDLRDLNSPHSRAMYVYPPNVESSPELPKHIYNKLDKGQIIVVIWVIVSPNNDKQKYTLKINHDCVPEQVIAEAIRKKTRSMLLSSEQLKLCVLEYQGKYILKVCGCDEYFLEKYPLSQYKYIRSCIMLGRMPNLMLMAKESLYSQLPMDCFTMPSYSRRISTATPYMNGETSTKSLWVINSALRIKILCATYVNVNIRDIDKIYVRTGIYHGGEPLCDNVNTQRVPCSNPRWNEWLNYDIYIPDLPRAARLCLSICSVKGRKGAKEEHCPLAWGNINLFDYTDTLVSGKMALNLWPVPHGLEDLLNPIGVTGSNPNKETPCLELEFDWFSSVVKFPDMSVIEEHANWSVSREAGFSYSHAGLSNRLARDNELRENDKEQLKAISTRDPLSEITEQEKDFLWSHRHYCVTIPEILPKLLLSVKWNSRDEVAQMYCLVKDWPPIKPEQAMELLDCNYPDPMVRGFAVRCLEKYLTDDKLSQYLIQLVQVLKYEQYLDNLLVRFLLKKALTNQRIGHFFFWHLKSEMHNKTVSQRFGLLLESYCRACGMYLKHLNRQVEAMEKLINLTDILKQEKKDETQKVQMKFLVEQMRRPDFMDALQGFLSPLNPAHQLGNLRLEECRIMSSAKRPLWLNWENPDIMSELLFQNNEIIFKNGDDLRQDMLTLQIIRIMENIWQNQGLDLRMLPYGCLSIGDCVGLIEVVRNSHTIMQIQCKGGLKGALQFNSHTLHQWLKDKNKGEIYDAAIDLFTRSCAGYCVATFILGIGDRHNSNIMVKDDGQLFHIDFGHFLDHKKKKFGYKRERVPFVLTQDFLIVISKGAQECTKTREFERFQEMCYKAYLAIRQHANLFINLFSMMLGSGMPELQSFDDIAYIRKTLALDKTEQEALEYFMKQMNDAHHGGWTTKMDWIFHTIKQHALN

Test [7] is described as follows: CCTE_Shafer_MEA_acute_spike_number: CCTE's Neural Acute Assay for Total Number of Spikes, Shafer Lab (AID 2284008).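 As to AC50: curve fitted for decrease in spike count so AC50 reflects inhibitors.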 In a few lines:
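Total spike count from 40 min recordings before and during compound exposure (0.03-40 uM), given as per-well percent change. Cortical cultures from rat, DIV 13 or 15, 37 C; adaptive detection threshold 8x rms noise.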

The nature of test [8]: CCTE_Shafer_MEA_acute_firing_rate_mean: CCTE's Neural Acute Assay for Mean Firing Rate, Shafer Lab (AID 2284009).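 Also: analyzed for loss of signal so actives lower firing rate relative to DMSO.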 The essentials: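 Percent change in well-mean firing rate was derived from extracellular spikes detected at 8x rms noise (300-5000 Hz band-pass) before and after a 40-min compound exposure. Cultures were primary rat cortical neurons, tested at 0.03-40 uM.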
A short description of test [9]: CCTE_Shafer_MEA_acute_burst_number: CCTE's Neural Acute Assay for Single-Electrode Bursts, Shafer Lab (AID 2284013). In a few lines: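 Spontaneous network activity of primary rat cortical neurons was recorded extracellularly on microelectrode arrays at 37 C, with 40-min periods before and during exposure to 0.03-40 uM compound on DIV 13 or 15.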
Test [10] is described as follows: CCTE_Shafer_MEA_acute_burst_duration_mean: CCTE's Neural Acute Assay for Mean Burst Duration, Shafer Lab (AID 2284014).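 Also: hits are decreases in mean burst duration relative to DMSO controls.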 In a few lines: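 Read-out is the per-well percent change in mean burst duration (first to last spike within a single-electrode burst) between 40-min recordings before and after compound. Cultures were primary rat cortical neurons on MEAs, dosed at 0.03-40 uM on DIV 13 or 15.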

Test [11] in a line: CCTE_Shafer_MEA_acute_per_burst_spike_number_mean: CCTE's Neural Acute Assay for Average Number of Spikes Per Burst, Shafer Lab (AID 2284015).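 Also: hits are decreases in mean spikes per burst versus baseline.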 In a few lines:
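Rat primary cortical neurons on 48-well MEAs (DIV 13 or 15) were treated with 0.03-40 uM compound at 37 C. Mean spikes per burst over 40 min were recorded before and after exposure and expressed as percent change from baseline, relative to DMSO.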

Test [12] is described as follows: CCTE_Shafer_MEA_acute_interburst_interval_mean: CCTE's Neural Acute Assay for Mean Interburst Interval, Shafer Lab (AID 2284016).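 Also: percent change of mean interburst interval versus each well's own pre-dose baseline; curves fitted for decrease in interburst interval relative to DMSO.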 In a few lines:
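Rat primary cortical neurons on 48-well MEAs at DIV 13 or 15 were exposed acutely to 0.03-40 uM. Spikes detected at 8x rms noise, 37 C. Mean interburst interval from 40 min recordings expressed as percent change from 40 min pre-treatment baseline.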

The nature of test [13]: CCTE_Shafer_MEA_acute_burst_percentage_mean: CCTE's Neural Acute Assay for Percentage of Spikes in a Burst, Shafer Lab (AID 2284017).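 Also: curve fitted for loss of signal so potency reflects decreased burst percentage.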 The essentials: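 Primary rat cortical neurons on 48-well MEA plates, treated on DIV 13 or 15 at 0.03-40 uM. Spikes detected at 8x rms noise at 37C; percent change from 40-min baseline to 40-min post-dose recording, fitted versus DMSO.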
Test [14] is described as follows: CCTE_Shafer_MEA_dev_per_network_spike_spike_number_mean: CCTE's Neural Network Formation Assay for Mean Number of Spikes in a Network Spike, Shafer Lab (AID 2284053).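 As to AC50: fitted as decrease in spikes per network spike relative to DMSO.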 The essentials:
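Primary rat cortical neurons on 48-well, 16-electrode MEA plates were exposed from plating to DIV 12, with dosing renewed on DIV 5 and 9. Spikes per network spike (0.05 s peak window) were recorded on DIV 5, 7, 9 and 12 and collapsed as trapezoidal AUC versus DMSO.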

A short description of test [15]: CCTE_Shafer_MEA_dev_per_network_spike_spike_percent: CCTE's Neural Network Formation Assay for Percent of Spikes in a Network Spike, Shafer Lab (AID 2284054). In a few lines: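 Rat primary cortical cultures, 1.5 x 10^5 cells/well on MEA. Continuous compound exposure d0–12, medium/compound renewed DIV 5, 9. Network-spike spike % (0.05 s peak window), AUC over 4 recordings, DMSO baseline.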

Test [16] is described as follows: CCTE_Shafer_MEA_dev_mutual_information_norm: CCTE's Neural Network Formation Assay for Mutual Information Normalization, Shafer Lab (AID 2284091).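 As to AC50: mutual information between electrodes summarised as area under curve across four recording days; potency is for a decrease in mutual information relative to DMSO.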 The essentials: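 Developing rat cortical networks on 16-electrode MEA wells are treated throughout formation (DIV 0–12). Shared electrode information is recorded four times, converted to area-under-curve, and fitted for decreases against DMSO vehicle.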

The nature of test [17]: TAMU_PeakParms_SingleDonor1434_Chronotropy: Texas A&M University (TAMU) 1.5-hr Human Induced Pluripotent Stem Cell (iPSC)-derived Cardiomyocytes Calcium (Ca+2) Flux Assay for Cardiotoxicity: Chronotropy (changes in peak frequency) (AID 2284217). The following applies: actives raise or lower the signal. In a few lines:
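iPSC-derived cardiomyocytes (single donor 1434) dosed at 0.2, 1, 10 and 100 uM in 0.5% DMSO for 1.5 h at 37C; Ca2+ dye fluorescence gave average beat frequency. Zero-beat points removed; bidirectional fit versus DMSO, POD as EC05.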

For test [18], the target named is human Dopamine Transporter (DAT), SLC6A3 (gene 6531) (UniProt Q01959). The test can be described thus: NVS_TR_hDAT: NovaScreen (NVS) Transporter Assay for human Dopamine Transporter (DAT) (AID 2283374; active = hit-call score of the fitted dose curve at least 0.9, where 1 is the maximum;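 also: activity means loss of bound radioligand signal relative to DMSO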). The essentials:
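Test chemicals were first screened in duplicate at 25 uM, with actives retested as concentration series. Displacement of a specific radioligand from cell-free human dopamine transporter was measured after 1 h by filtration and scintillation counting.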

Records with an inconclusive call do not appear. The source made the active and inactive calls. The calls were made as follows, unless noted: active = hit-call score of the fitted dose curve at least 0.9, where 1 is the maximum; inactive = score below 0.9.

human Caspase 5 (CASP5), CASP5 (gene 838), sequence (P51878 whole entry, looked up): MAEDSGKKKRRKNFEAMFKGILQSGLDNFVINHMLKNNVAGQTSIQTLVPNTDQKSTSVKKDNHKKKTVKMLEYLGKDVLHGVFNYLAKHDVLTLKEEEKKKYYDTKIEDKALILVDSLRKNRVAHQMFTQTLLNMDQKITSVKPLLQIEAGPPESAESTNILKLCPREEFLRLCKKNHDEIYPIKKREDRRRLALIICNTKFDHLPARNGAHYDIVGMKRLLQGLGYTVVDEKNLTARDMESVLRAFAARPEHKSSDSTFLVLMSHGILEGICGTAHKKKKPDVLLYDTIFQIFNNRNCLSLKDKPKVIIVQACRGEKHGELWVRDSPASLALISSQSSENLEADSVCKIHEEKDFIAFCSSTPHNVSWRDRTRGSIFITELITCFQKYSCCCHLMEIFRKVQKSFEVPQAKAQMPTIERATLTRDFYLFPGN
human Dopamine Transporter (DAT), SLC6A3 (gene 6531), sequence (Q01959 whole entry, looked up): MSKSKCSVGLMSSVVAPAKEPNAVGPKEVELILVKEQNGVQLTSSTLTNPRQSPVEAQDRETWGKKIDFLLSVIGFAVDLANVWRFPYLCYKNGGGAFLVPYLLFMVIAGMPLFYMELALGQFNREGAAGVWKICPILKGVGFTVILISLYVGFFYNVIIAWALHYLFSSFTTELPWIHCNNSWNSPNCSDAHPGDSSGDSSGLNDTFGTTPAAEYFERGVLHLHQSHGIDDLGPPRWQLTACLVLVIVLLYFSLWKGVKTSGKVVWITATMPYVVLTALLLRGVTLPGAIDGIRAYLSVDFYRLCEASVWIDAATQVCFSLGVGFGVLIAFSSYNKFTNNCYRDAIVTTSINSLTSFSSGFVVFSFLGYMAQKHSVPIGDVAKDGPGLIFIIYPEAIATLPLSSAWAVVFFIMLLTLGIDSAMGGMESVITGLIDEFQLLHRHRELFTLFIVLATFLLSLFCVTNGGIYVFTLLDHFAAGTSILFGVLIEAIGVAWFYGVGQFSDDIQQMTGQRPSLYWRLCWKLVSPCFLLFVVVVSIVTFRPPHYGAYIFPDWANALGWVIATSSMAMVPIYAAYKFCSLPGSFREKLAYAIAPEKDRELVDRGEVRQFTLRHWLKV

Take `C=CC(=O)OCC(CC)CCCC` (stereo not drawn): in test [1], the call was inactive.

On to `O=C(O)c1cc[c]([Hg][Cl])cc1`, for which, in [2], the compound was called inactive.

With `O=CNC(N1CCN(C(NC=O)C(Cl)(Cl)Cl)CC1)C(Cl)(Cl)Cl` (stereo not drawn), the result in [3] and in test [4] was inactive.

Take `O=c1c2ccccc2c(=O)c2c1cc(Cl)c1[nH]c3c([nH]c12)c(Cl)cc1c(=O)c2ccccc2c(=O)c13`: the concentration at half-maximal activity (AC50) is 296 nM (active) in test [5], 4.37 µM (active) in [6] and 21 µM (active) in test [13]. The result in [7], in test [8], in [9], in test [10], in test [11] and in [12] was inactive.

In the case of `Cc1ccc(OP(=O)(Oc2ccc(C)cc2)Oc2ccc(C)cc2)cc1` (tested in a mixture with another compound), the half-maximal activity concentration (AC50) in test [7] was 4.2 µM (active); in test [8], 4.2 µM (active); in [9] it was 3.7 µM (active); in [11] it was 3.99 µM (active); in test [12], 7.32 µM (active); in [13], 6.45 µM (active). For the same compound, the compound was classed as inactive in [10], in [14], in test [15], in test [16] and in test [17].

With `Cc1ccccc1CCl`, the outcome in test [6] was inactive.

As to `CC1CCCC1.[C-]#[O+].[C-]#[O+].[C-]#[O+].[Mn]`, the result in test [14], in test [15] and in test [16] was inactive. Besides, the AC50 in [17] was 50 µM (active).

On to `CNC(=O)Oc1cc(C)c(SC)c(C)c1`, for which the call in test [3] and in test [4] was inactive.

Turning to `CC1(C)[C@H](C(=O)O[C@H](C#N)c2cccc(Oc3ccccc3)c2)[C@@H]1C=C(Br)Br`, the half-maximal activity concentration (AC50) in test [18] is 7.41 µM (active); in test [7], 1.62 µM (active); in test [8] it was 1.62 µM (active); in test [9], 2.53 µM (active); in [10], 418 nM (active); in test [11], 0.387 µM (active). In addition, the AC50 in test [12] was 2.09 µM (active); in test [13] it was 1.1 µM (active); in test [14], 3.96 µM (active); in test [15] it was 1.8 µM (active); in test [16], 641 nM (active). The result in test [17] was inactive.
